Screens as filed in PubChem BioAssay.
CaV13 ICDI inh = Disruptors of the CACNA1D IQ motif to Ca2+-dependent inactivation inhibitor domain association, primary screening, Förster resonance energy transfer in intact living …; HEK cells, CFP/YFP FRET ICDI-IQ, plate reader, 10 min; percent FRET-ratio fall versus neutral wells; inhibition, % at 12.3 µM; 0.098% of 340,000 active; AID 743397;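 active means mean replicate inhibition of at least 30% and at least 1% of replicates passing that level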;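 further: 0% = median of the neutral control wells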
Rin1 Abl inh = inhibitors of Rin1-Abl protein binding, primary screen, biochemical, TR-FRET; 0.4% of 360,000 active; inhibition, % at 7.35 µM; in the data active means inhibition above about 5%, passing the limit was not always enough
GC-A act = GC-A stimulated cGMP production enhancers – HEK293 GC-A cells, cGMP TR-FRET, EC30 ANP, primary screen | activation, % at 10 µM | 0.14% of 370,000 active | Atrial natriuretic peptide receptor 1 (Homo sapiens), P16066 | 0% at EC30 ANP, 100% saturating ANP; in the data active means activation above about 40%
GC-B act = human GC-B receptor activators, primary screen, HEK293 GC-B cells, cGMP TR-FRET, EC30 CNP; 0% at EC30 CNP, 100% saturating CNP; 0.11% of 370,000 active; activation, % at 10 µM; AID 1920062, 2024;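 active means activation at 10 µM reaching about 35% in either raw or pattern-adjusted values, limit read from the data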
Rin1-Abl confirm = Rin1-Abl binding inhibitor retest, confirmation, biochemical, TR-FRET | shares compounds with Rin1 Abl inh | purified proteins | inhibition, % at 7.35 µM | 49% of 1,300 active; in the data active means inhibition above about 6.5%
GFP quench-1 = GFP fluorescence inhibitors and quenchers, artefact control for Rin1-Abl interaction inhibitor project, biochemical; shares compounds with Rin1 Abl inh; inhibitors/quenchers counterscreen; inhibition, % at 6.75 µM; 8.5% of 1,300 active; AID 602125, 2011; in the data active means inhibition above about 6.5%;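 further: ABL1-eGFP fusion protein alone without its partner RIN1-SBP; 0% = protein with vehicle and 100% = wells lacking protein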
GFP quench dose = GFP fluorescence inhibitors and quenchers, dose response, artefact control for Rin1-Abl interaction inhibitor project, biochemical; shares compounds with Rin1 Abl inh; GFP fluorescence interference/quenching counterscreen; IC50, µM; 230 tested, under 10 active;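 further: ABL1-eGFP fusion protein alone without its RIN1 binding partner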
GFP quench-2 = GFP fluorescence inhibitors and quenchers, late-stage follow-up, artefact control for Rin1-Abl interaction inhibitor project, biochemical, dose response; GFP fluorescence quenching counterscreen; 25 tested, under 10 active; shares compounds with Rin1 Abl inh; IC50, µM
The depositor's hits bear a star; . = no result given. A selection: hits, their analogues and other compounds. The true share with any hit is near 0.67%. Unless noted, how the calls were made is not given here.

SMILES	CaV13 ICDI inh	Rin1 Abl inh	GC-A act	GC-B act	Rin1-Abl confirm	GFP quench-1	others
O=C1N(Cc2cccnc2)C[C@@H]2C[C@@H](c3ccc4nonc4c3)N3CCC[C@@]123	-4	-2	1	4	.	.
COC(=O)c1cccc(NC(=O)c2ccc[n+]([O-])c2)c1	-1	17*	1	-6	23*	1	GFP quench dose=>67
CC1=C(C(=O)OCc2ccccc2)C(/C=C/c2ccccc2)NC(=S)N1 (stereo not drawn)	-5	0	39	-4	.	.
CCOc1ccc(NC(=O)C2CC(=O)N(C)C(=Nc3ccc4c(c3)OCO4)S2)cc1 (stereo not drawn)	-8	-2	-1	2	.	.
C=CCN1[C@H](Cc2ccccc2)COc2cc(F)ccc2S1(=O)=O	.	.	1	-6	.	.
N=c1c2c(ccn1CCCc1ccccc1)Oc1ccc3ccccc3c1C2c1ccccc1 (stereo not drawn)	.	.	-33	-26	.	.
O=C(N/N=C/c1cn(Cc2cccc(F)c2)c2ccccc12)c1cc(O)cc(O)c1	-9	14*	1	2	8.7*	10*
CCN(CC)C(=O)CC[C@H]1CC[C@]2(CCCN(S(=O)(=O)C3CCCCC3)C2)O1	.	.	3	7	.	.
CC(C)(C)NC(=O)c1ccc(NC(=O)c2ccccc2-c2ccccc2C(=O)O)cc1	7	6.5*	4	3	0	1
O=C(Cc1cnn(-c2ccccc2)c1)c1ccc(O)c(O)c1O	-4	13*	11	-2	2	11*
COc1ccc(/C=N/Nc2cc(C)nc(-n3nc(C)cc3C)n2)cc1	-17	1	5	-7	.	.
COc1ccc(-n2c(SCC(=O)Nc3cc(C)c(NC(=O)c4ccccc4)cc3OC)nnc2-c2ccco2)cc1	.	.	-1	-7	.	.
C=C(C)[C@H]1CC=C(C(=O)O)CC1	.	.	3	1	.	.
COC(=O)[C@]12C[C@H](CC(=O)NCCC(C)C)C(=O)N(Cc3ccco3)C1=C[C@H](C(C)(C)C)O[C@@H]2C	.	.	-29	-25	.	.
COc1ccccc1CNc1nc(NCc2ccccc2OC)c2sccc2n1	-6	-2	-7	-3	.	.
COc1cccc(C(C[N+](=O)[O-])c2c(C)[nH]n(-c3ccccc3)c2=O)c1 (stereo not drawn)	-4	3	1	5	.	.
Cc1cc(N/N=C/c2ccc(O)cc2O)nc(-n2nc(C)cc2C)n1	-19	12*	1	2	10*	-1
CC(C)C[C@H]1COc2cc(Br)ccc2S(=O)(=O)N1Cc1cn(Cc2ccc(Br)cc2)nn1	.	.	2	-2	.	.
COCC(=O)Nc1ccc2c(c1)[C@H]1C[C@@H](CC(=O)NCC3CC3)O[C@H](CO)[C@H]1O2	-6	.	1	0	.	.
COc1cc2c(C(=O)NCc3ccc(C)o3)cn(CC(C)C)c(=O)c2cc1OC	-4	6.9*	3	4	0	-1
O=C(Cn1c(=O)n(-c2ccccc2)c(=O)c2sccc21)N1CCCC1	-5	0	2	4	.	.
CC(=O)CC[C@@H]1CC[C@]2(CCCN(C(=O)C3CCCC3)C2)O1	.	.	2	-2	.	.
O=C(NNC(=O)c1cc(O)c(O)c(O)c1)NC1CCCCC1	.	22*	7	-6	22*	14*
CC1(C)Cc2c(c(N3CCOCC3)nc3sc4c(NN)ncnc4c23)CS1	-6	0	-26	-3	.	.
O=C(CN1CCN(Cc2ccccc2)CC1)N/N=C\c1c2ccccc2cc2ccccc12	.	.	-15	-12	.	.
SMILES	CaV13 ICDI inh	Rin1 Abl inh	GC-A act	GC-B act	Rin1-Abl confirm	GFP quench-1	others
O=C(NCc1ccccc1)c1ccccc1Br	-5	7.8*	0	-7	-3	-1
CC[n+]1c(C)n(C)c2cc(S(=O)(=O)N(C)C)ccc21	-5	8.9*	1	-2	-1	-3
CNCc1ccccc1Sc1ccc(O)c(O)c1	-5	12*	2	2	6.4*	0
Cc1cccc(-c2cccc3c4c([nH]c23)[C@@H]2C[C@H](N(C)C(=O)c3ccco3)[C@H]([C@H](C)O)C(=O)N2CC4)c1	.	.	-2	2	.	.
Cc1ccc(-n2c(SCC(=O)N3Cc4ccccc4CC3C(=O)O)nnc2-c2cccnc2)c(C)c1 (stereo not drawn)	-5	7.0*	1	2	18*	2	GFP quench dose=>68
CCN(CC)c1ncnc2c1ncn2[C@H]1CN(Cc2ccncc2)C[C@@H](CO)O1	-12	7.7*	2	1	-3	0
CCOC(=O)[C@]12CCCC3=C1N(CCC3)C(=O)[C@@H](CC(=O)NCc1ccc(OC)c(OC)c1)C2	.	.	5	8	.	.
CCN(CC)C(=O)CC[C@@H]1CC[C@]2(CCCN(S(C)(=O)=O)C2)O1	.	.	1	-5	.	.
CN(CC(=O)Nc1ccc(N2CCOCC2)cc1)C(=O)CCCOc1ccc(Cl)cc1Cl	-6	11*	9	-10	-2	0
CCCCc1nnc(NC(=O)c2ccc(OCc3c(C)noc3C)cc2)s1	-6	17*	3	6	28*	0	GFP quench dose=>68
COC(=O)[C@]12C[C@H](CC(=O)NCCCCc3ccccc3)C(=O)N(Cc3ccco3)C1=C[C@H](COCc1ccccc1)O[C@@H]2C	.	.	-6	-3	.	.
CCC(=O)Nc1ccc(-c2nnc(SCC(=O)Nc3nccs3)n2C)cc1	-6	7.2*	-1	1	5	1
Cc1ccc(OCCNC(=O)Cn2cnc3c(=O)n(C)c(=O)n(C)c32)cc1C	-6	10*	4	2	0	-3
COc1ccc(NC(=O)C2CCCN(c3ncnc4onc(-c5ccc(F)cc5)c34)C2)cc1 (stereo not drawn)	-15	9.2*	-5	1	-2	0
Cc1ccc(/C=c2\sc3nc(-c4cccnc4)nn3c2=O)cc1	-4	-1	15	-6	.	.
CN1C(=O)c2cc(NC(=O)Nc3ccccc3)ccc2OC[C@H]2O[C@@H](CC(=O)N[C@H]3CCN(Cc4ccccc4)C3)CC[C@@H]21	.	.	4	6	.	.
CN1CCN(c2ccc(CNC(=O)C3Cc4c(-c5cccc(F)c5)ccnc4O3)cc2)CC1 (stereo not drawn)	-6	6.5*	4	7	5	1
Oc1c(Cl)cc(CN2CCOCC2)c2cccnc12	-8	7.4*	1	1	2	1
COC(=O)[C@]12C[C@H](CC(=O)N3CCN(C(=O)C4CC4)CC3)C(=O)N(Cc3ccc(Cl)cc3Cl)C1=C[C@H](C(C)(C)C)O[C@@H]2C	.	.	-9	-3	.	.
O=c1[nH]c(/C=C\c2ccc(O)c(O)c2)nc(O)c1[N+](=O)[O-]	-5	8.3*	-1	-4	8.2*	6
